Sfp inh – inhibitors of Bacillus subtilis Sfp phosphopantetheinyl transferase. Potency, µM, usual class: inhibitors. AID 1490. 3.5% of 310,000 active. Q9F4F7. Biochemical Sfp PPTase activity, qHTS;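 further: the enzyme is Sfp with the accession as filed and its product quenches rhodamine fluorescence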
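After 15 min at room temperature with compound, 15 nM Sfp received 5 uM rhodamine-CoA plus 12.5 uM BHQ-2-ybbR (50 mM Hepes pH 7.6, 10 mM MgCl2). Rate came from the fluorescence difference over 30 min, ex 525/em 598 nm.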
JMJD2A Tudor inh – blocks the human JMJD2A Tudor domain; AlphaScreen JMJD2A-Tudor / H3K4me3 peptide binding; Potency, µM (highest dose often 114 µM), actives largely listed as inhibitors; 4.4% of 390,000 active; O75164; further: nearly all actives have a fitted effect of over 50% in size
G9a block – G9a (human) methyltransferase inhibition | Q96KQ7 | G9a H3K9 monomethylation, AlphaScreen, 2 h | Potency, µM (doses to about 102 µM), actives largely listed as inhibitors | 8.8% of 350,000 active; further: nearly all actives have a fitted effect of over 75% in size
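Compounds were preincubated with 20 nM G9a for 15 min, after which biotinylated H3K9 peptide (500 nM) and SAM (20 uM) started a 2 h room-temperature reaction. Monomethylated product was quantified by antibody-based AlphaScreen chemiluminescence.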
HP1b binding inh – blocks HP1-beta chromodomain binding to methylated histone tails | P83916 | AlphaScreen HP1-beta / biotin-H3K9me3 peptide binding | Potency, µM (titrated, usually from 114 µM), actives largely listed as inhibitors | 0.56% of 390,000 active | AID 540317; further: nearly all actives have a fitted effect of over 70% in size
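Compound inhibition of the preformed complex between 50 nM HP1-beta and 50 nM biotinylated H3K9me3 peptide was read by AlphaScreen. Buffer was PBS pH 7.4 with 0.01% Tween-20. Incubations ran 30 min at room temperature, with 10 ug/mL donor/acceptor beads.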
ALOX12 inh – blocks human arachidonate 12S-lipoxygenase; Potency, µM (doses to about 108 µM), most hits filed as inhibitors; purified 12hLO, xylenol orange hydroperoxide absorbance; P18054; 1.1% of 580,000 active; AID 1671190
Target sequence (P18054 whole entry, looked up): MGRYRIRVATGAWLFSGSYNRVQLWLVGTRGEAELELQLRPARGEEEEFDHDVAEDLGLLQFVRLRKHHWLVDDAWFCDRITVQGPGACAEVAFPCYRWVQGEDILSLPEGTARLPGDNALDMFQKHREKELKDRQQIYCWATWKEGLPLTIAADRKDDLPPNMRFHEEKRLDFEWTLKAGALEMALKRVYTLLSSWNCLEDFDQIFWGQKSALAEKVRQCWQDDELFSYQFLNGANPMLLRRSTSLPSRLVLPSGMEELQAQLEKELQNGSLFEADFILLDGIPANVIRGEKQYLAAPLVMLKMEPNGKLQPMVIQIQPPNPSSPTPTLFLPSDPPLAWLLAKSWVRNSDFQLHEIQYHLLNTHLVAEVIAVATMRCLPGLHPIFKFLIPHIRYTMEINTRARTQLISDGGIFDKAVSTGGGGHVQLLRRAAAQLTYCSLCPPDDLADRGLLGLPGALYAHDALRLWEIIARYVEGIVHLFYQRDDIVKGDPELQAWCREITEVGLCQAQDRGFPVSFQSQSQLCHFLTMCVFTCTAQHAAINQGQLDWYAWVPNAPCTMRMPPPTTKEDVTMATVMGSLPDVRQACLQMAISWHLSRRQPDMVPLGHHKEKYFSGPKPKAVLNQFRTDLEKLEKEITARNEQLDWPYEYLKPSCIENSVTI
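Hydroperoxide product was detected by ferrous iron/xylenol orange as the 573 to 405 nm absorbance ratio. Arachidonic acid at 40 uM (final) was turned over for 30 min at room temperature by 150 nM human 12hLO, pH 7.0 Hepes buffer, after 15 min compound preincubation.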
BAZ2B inh – inhibitors of human BAZ2B bromodomain | Q9UIF8 | AlphaScreen BAZ2B-H3K14Ac peptide displacement | Potency, µM (series often up to 114 µM), most hits filed as inhibitors | 4.4% of 360,000 active | AID 504333; further: nearly all actives have a fitted effect of over 60% in size
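In this displacement format the biotinylated H3(5-23) peptide acetylated at Lys14 serves as ligand at 50 nM, with BAZ2B at 50 nM in PBS pH 7.4 containing 0.01% Tween-20. Donor and acceptor beads are 10 ug/mL final.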
Hits are given with their value; - = inactive; ? = inconclusive; . = no result given; ! = not active in a repeat; [ ] = dose if it differs, or a comment. An excerpt weighted towards active compounds, which were near 8.7% of everything screened. The call rests on the fitted dose curve; in most records, active means well fitted curve in the direction sought with a large enough effect; inconclusive means small, poorly fitted or top-dose-only effect, or another doubt; inactive means no such curve, though single readings can be large; an effect the other way counts as inactive or inconclusive.

SMILES	Sfp inh	JMJD2A Tudor inh	G9a block	HP1b binding inh	ALOX12 inh	BAZ2B inh
CCC1(C)Cc2c(C#N)c(N)sc(=S)c2CO1 (stereo not drawn)	13µM	?	?	?	?	?
Nc1ccccc1NC1=CC(=O)CC(c2ccco2)C1 (stereo not drawn)	8.9µM	-	10µM	-	-	-
COc1ccc(C2=NC(C)(C)Cc3cc(OC)c(OC)cc32)cc1OC	-	-	-	-	?	-
Cc1cc(C)nc(N/N=C/c2ccccc2)n1	?	-	-	-	-	-
O=C(CCN1C(=O)/C(=C\c2cccc(Br)c2)SC1=S)NCCCN1CCOCC1	-	?	44.7µM	-	-	?
S=C1NC2(CCCCCC2)NN1c1ccccc1	.	.	.	.	1.4µM	.
Cc1ccccc1Nc1nc(-c2sc(NC(=O)c3ccc([N+](=O)[O-])cc3)nc2C)cs1	-	.	25µM	.	.	45µM
COc1ccccc1CN1CCc2ncc(C(=O)NCCC(C)C)n2CC1	.	.	.	.	-	.
COc1ccc(NC(=O)CSc2nnc(C3CC3)n2C)cc1	-	10µM	-	-	-	-
CCCCCC(=O)N/N=C(\C)c1ccccn1	?	-	?	-	-	-
C=CCNC(=S)NNC(N)=S	.	.	.	.	8.91µM	.
Cc1ccc(-n2c(C)n[nH]c2=S)cc1C	-	8.9µM	5µM	-	?	-
CC(C)Cc1ccc(CC(=O)O)cc1	?	.	11µM	.	-[22.9 µM]	.
O=C1NN(c2ccccc2)C(=O)/C1=C\c1ccccc1	-	-	40µM	-	?	-
COCCN(C(=O)CSc1nnc(-c2ccc(F)cc2)n1N)c1c(N)n(CC(C)C)c(=O)[nH]c1=O	.	.	.	.	-	.
Cc1ccc(-c2nnn(CC(=O)NCC3COCCO3)n2)o1 (stereo not drawn)	-	50.1µM	-	?	-	-
COc1ccc(N2CCN(C(=O)c3cccc(S(=O)(=O)N4CCCc5ccccc54)c3)CC2)cc1	.	?	-[12.7 µM]	-	-	?
COc1ccc(S(=O)(=O)N2CCC(N3CCCC3)CC2)cc1	-	25.1µM	8.91µM	-	?	56.2µM
O=[N+]([O-])c1cccc(-c2cnc3ccccc3n2)c1	-	-	-	-	-	-
Cc1ccc(-n2nc3cc(C)c(N)cc3n2)cc1	-	-	1.6µM	-	45µM	?
CCNC(=S)NN=C1CCC(C(C)(C)C)CC1 (stereo not drawn)	50.1µM	-	?	-	-	79.4µM
CC(C)C(CCNC(=O)CC(Cc1ccccc1)c1ccco1)c1ccco1 (stereo not drawn)	-	?	-[0.501 µM]	-	?	50.1µM
CCOC(=O)C1(CCOc2ccccc2)CCN(Cc2ccncc2)CC1	44.7µM	-	.	-	-	?
Cn1nccc1C(=O)NCCc1noc(-c2ccccc2)n1	.	.	.	.	-	.
Cc1ccc(C(=O)Nc2ccc(N3CCN(C(=O)c4ccco4)CC3)cc2)cc1	-	79µM	-	-	-	-
SMILES	Sfp inh	JMJD2A Tudor inh	G9a block	HP1b binding inh	ALOX12 inh	BAZ2B inh
Clc1ccccc1OCCCCN1CCNCC1	?	3.2µM	.	?	?	28µM
CN1CCN(c2ccccc2/C=C2/C(=O)Nc3ccccc32)CC1	-	-	50.1µM	-	.	-
COc1ccc(/C=C/C(=O)NCc2cccnc2)cc1	-	-	-	-	-	-
CN1CCOc2c(C(=O)NCCc3cnc[nH]3)cc(-c3ccc(N4CCOCC4)cc3)cc21	.	.	.	.	-	.
Cc1ccc(C)c(OCC(=O)Nc2ccc(N3CCOCC3)cc2N2CCOCC2)c1	.	?	?	-	-	?
CC(=O)Nc1cc(C(=O)COC(=O)c2cccc3ccccc23)ccc1O	.	.	.	.	-	.
Cc1ccc(OCCSc2ncccn2)c(C)c1	-	-	-	-	-	-
Cc1ccccc1-c1cc(=O)c2cc(NC(=O)c3ccc(F)cc3)ccc2o1	.	.	.	.	-	.
CCC1(CC)C(=O)NC(=O)NC1=S	.	50µM	.	-	-	.
COC(=O)[C@@H]1Cc2c([nH]c3ccccc23)[C@H]2C[C@@H](NCCCn3ccnc3)C[C@@H](c3ccccc3)N21	.	.	.	.	-	.
CCOc1ccc(Nc2nc(N)nc(CN(C)C3CCCCC3)n2)cc1	-	20µM	-	-	-	28µM
Cc1ccc(N2C(=O)CS(=O)(=O)CC2=O)cc1	-	-	31.6µM	-	-	-
C1CNCC(Cc2nc(C3CCOCC3)no2)C1 (stereo not drawn)	.	.	.	.	-	.
Cc1cc(/C=C2\SC(=S)NC2=O)c(C)n1C	-	45µM	40µM	-	?	45µM
CC1(C)CC2(CC(c3ccccc3F)c3cc(Cl)c(O)cc3O2)NC(=S)N1 (stereo not drawn)	-	-[11.4 µM]	?	?	32µM	.
CSCCC(NC(=O)c1ccc(Cl)cc1)C(=O)OCC(=O)NCc1ccco1 (stereo not drawn)	.	-	?	-	-	-
S=c1[nH]nc(-c2ccco2)n1/N=C/c1ccc(Cl)cc1Cl	-	40µM	?	-	?	?
CCc1ccc(N(C(=O)CNC(=O)c2ccco2)C(C(=O)NC2CCCC2)c2cccnc2)cc1 (stereo not drawn)	-	50µM	-	-	-	-
CC[n+]1c(S(=O)(=O)[O-])ccc2ccc(C)cc21	-	-	-	-	-	-
FC(F)(F)c1ccccc1N/N=C/c1cccnc1	-	-	?	-	?	-
O=C(Nc1ccccc1)N1c2ccccc2Sc2ccccc21	.	.	.	.	-	.
COc1ccc(O)c(C2Nc3ccccc3C(=O)N2Cc2ccccc2)c1 (stereo not drawn)	.	79µM	.	.	.	.
Cc1cc(C)cc(OCC(=O)Nc2ccc3[nH]ncc3c2)c1	.	.	.	.	-	.
COc1ccc(C(=O)CC(=O)c2ccc(F)cc2)cc1	.	-	.	-	?	.
CCN1CCN(c2oc(-c3ccco3)nc2S(=O)(=O)c2ccccc2)CC1	.	.	.	.	-	.
SMILES	Sfp inh	JMJD2A Tudor inh	G9a block	HP1b binding inh	ALOX12 inh	BAZ2B inh
O=C(NNC(=O)c1cc2cc3ccccc3nc2s1)c1cccc(Cl)c1	-	50µM	32µM	-	-	-
O=S(=O)(NCCNS(=O)(=O)c1cccs1)c1cccs1	-	-	-	-	-	-
CN1/C(=C/c2cc[n+](C)c3ccccc23)C=Cc2ccccc21	-	28.2µM	35.5µM	?	.	28.2µM
CCOc1cc(C(=O)Nc2cc(C)ccn2)cc(OCC)c1OCC	-	-	-	-	-	-
Cc1sc2ncnc(Sc3ccccc3C(=O)Nc3ccc(C#N)cc3)c2c1C	-	-	?	-	-	-
N#CC(=C(/N)Sc1ccccc1N)/C(C#N)=C(\N)Sc1ccccc1N	56.2µM	.	12.6µM	.	31.6µM!	.
CCOc1ccc(CN2CCNC(=O)C2CC(=O)NCCc2ccccn2)cc1 (stereo not drawn)	-	-	56µM	-	-	-
